Test results reported in PubChem BioAssay (NCI).
This is part of a sample that, as a whole, favours compounds with a hit. Of some 83,000 tested, about 20% had one in any assay.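 Method: cells in 96-well plates; compound added at one concentration; 48 h incubation; percent growth measured; values under 10 scored active.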 Unmarked numbers belong to inactive results. The source made the active and inactive calls.

The compounds below were run on MDA-MB-468 breast (assay: NCI-60 one-dose screen, 48 h (100 = growth as untreated, 0 = no growth, -100 = all killed)). Conditions: 10 µM unless noted.
For `COCCn1cc(-c2nc(-c3cc4cccnc4[nH]3)cs2)c2cc(OC)ccc21`, the growth was -24% (active). `COC(=O)/C(CCC=C(C)C)=C1\[C@@H](OC(C)=O)C[C@@]2(C)[C@H]1C[C@@H](O)[C@H]1[C@@]3(C)CC[C@H](NCCO)[C@@H](C)[C@@H]3CC[C@@]12C` was tested, and the growth was 104%. In the case of `CCCCN1CCN(c2ccc3nc(-c4ccc5nc(-c6ccc(OC)c(OC)c6)[nH]c5c4)[nH]c3c2)CC1`, the growth was -74.9% (active). In the case of `CCN1CCN(c2cc(C(=O)Nc3cccc(Nc4ccc5c(OC)cccc5n4)c3)cc(C(F)(F)F)c2)CC1`, the growth was 23.8%. For `CC1CN(C2CCCCC2)C(=O)NC1=O` (stereo not given), the growth was 108%. With `N#CCc1cccc2ccccc12` the growth was 112%. In the case of `O=[N+]([O-])c1ccc(-c2nc(Cl)c3c(n2)CCCC3)o1`, the growth was 54.1%. `COc1cc(C2C(C(=O)c3cccs3)=C(O)C(=O)N2CCN2CCOCC2)cc(OC)c1OC` (stereo not given) gave a growth of 101%. In the case of `C#Cc1cccc(Nc2ncnc3cc(OCCOC)c(OCCOC)cc23)c1`, the growth was -4.78% (active). `O=C(Nc1ccc(-c2ccnc(Nc3ccc(N4CCOCC4)cc3)n2)cc1)[C@@H]1CCCN1` gave a growth of 36.2%. In the case of `C=C(C)[C@@H]1CC[C@]2(COC3CCCCO3)CC[C@]3(C)[C@H](CC[C@@H]4[C@@]5(C)C=C(C=O)C(=O)C(C)(C)[C@@H]5CC[C@]43C)[C@@H]12` (stereo not given in full), the growth was -53.1% (active). `COc1cc(/C=C/C(=O)c2ccc(Cl)cc2)ccc1Oc1nc(NCCO)nc(N2CCOCC2)n1` was tested, and the growth was 91.5%. With `O=c1c2cc(F)ccc2sc2c(N3CCNCC3)nc3ccccc3c12` the growth was -41.2% (active). `C=C(C)[C@@H]1CC[C@]2(C(=O)ON)CC[C@]3(C)[C@H](CC[C@@H]4[C@@]5(C)C/C(=C/c6ccc(Br)cc6)C(=O)C(C)(C)[C@@H]5CC[C@]43C)[C@@H]12` showed a growth of 73.2%. For `CCC(NC(c1cc2cccc3ccc4cccc1c4c32)c1nnnn1C(C)(C)C)C1CCCCC1` (stereo not given), the growth was 7.35% (active). With `COc1ccc(OC)c(-c2ccc(-c3ccccc3N)c3[nH]c4ccccc4c23)c1` the growth was 72.1%. `O=C(CNC(=O)c1cccc2ccccc12)Nc1ccccc1Oc1ccccc1` was tested, and the growth was 19.7%. Compound `O=C1Nc2c(ccc(Cl)c2Cl)/C1=C/c1ccc(O)cc1` has a growth of 62%. `O=C1CCC(=O)N1C1CCCCC1` was tested, and the growth was 97%. Compound `COc1cccc(C(=O)Cn2cc(/C=C(\C#N)S(=O)(=O)c3ccccc3)c3ccccc32)c1` has a growth of 104%. Compound `Clc1ccc(/C=C/c2cc(N3CCOCC3)c3cc(Cl)c(Cl)cc3n2)cc1` has a growth of 91.2%. Compound `O=C(NCCNc1cc(-c2cn(-c3ccccc3)nc2-c2cccc(O)c2)ccn1)Nc1cc(C(F)(F)F)cc(C(F)(F)F)c1` has a growth of 93.6%. `COc1ccc(C2Nc3nc(OC)n(C)c(=O)c3N=C3c4ccccc4C(=O)C32)cc1` (stereo not given) gave a growth of 104%. With `CC(=O)[C@H]1CC[C@H]2[C@@H]3CC[C@H]4CC=CC[C@]4(C)[C@H]3CC[C@]12C` the growth was 84.7%. In the case of `COc1ccc(NC(=O)c2ccc(/C=C/C(=O)c3ncc[nH]3)cc2)cc1`, the growth was 44.3%. Compound `CCC(OC(=O)CC(C)C)c1ccccc1` (stereo not given) has a growth of 99.3%. `COc1ccc(CNc2nccnn2)cc1` showed a growth of 88%. `CN1CCN(C(=O)c2c3c(n4ccccc24)C(=O)c2ncccc2C3=O)CC1` was tested, and the growth was 88.4%. `CCCCN(CCCC)CC(O)CN(CC)CC` (stereo not given) gave a growth of 101%. For `Cc1[nH]c(C(=O)Nc2ccc(C(N)=O)cc2OC(C)C)c(Cl)c1Cl`, the growth was 68.4%. `COC(=O)c1cccc(NC(=O)c2ccc(-c3cccc(N)c3)o2)c1` was tested, and the growth was 99.7%. In the case of `CCOC(=O)Nc1ccc2nc(-c3cscn3)[nH]c2c1`, the growth was -2.03% (active). Work on `C=C(C)[C@@H]1CC[C@]2(C(=O)O)CC[C@]3(C)[C@H](CC[C@@H]4[C@@]5(C)C[C@@H](Cc6cn(CCO[C@@H]7O[C@H](COC(C)=O)[C@H](OC(C)=O)[C@H](OC(C)=O)[C@H]7OC(C)=O)nn6)[C@H](O)C(C)(C)[C@@H]5CC[C@]43C)[C@@H]12` yielded a growth of 64.4%. With `C[C@H](Nc1ncnc2ccc(-c3cnc(Cl)c(NS(C)(=O)=O)c3)cc12)c1ccccc1` the growth was -62.4% (active). Compound `O=C1Nc2ccccc2/C1=C/c1cn(C(=O)c2c(Cl)cccc2Cl)c2ccccc12` has a growth of 32.7%.
